Among all 420,000 compounds or so, about 64,000 (15%) were called active. Roughly 27% stayed inconclusive and do not appear here. Calls come from the whole dose curve; as a rule, active = well fitted inhibition curve with a large enough effect; inconclusive = small, poorly fitted or top-dose-only effect; inactive = flat fitted curve, though single readings scatter. A selection follows. Entries that show only a call come without a potency.
Experiment: qHTS for Inhibitors of human tyrosyl-DNA phosphodiesterase 1 (TDP1): qHTS in cells in absence of CPT; note: nearly all actives have a fitted effect of over 55% in size
Conditions: DT40 Tdp1-/- hTDP1 cells, no CPT, ATP luminescence, 48 h; activity change, negative = growth inhibition: at 46.2 µM (top of the series)
In short: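 Chicken DT40 Tdp1-/- cells stably complemented with human TDP1 were seeded at 400 cells/well with DMSO in place of 20 nM camptothecin. After compound pinning, cells grew at least 48 hr at 37 °C; viability read by CellTiter-Glo luminescence.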
Potency is the fitted concentration of half-maximal effect.

SMILES	Potency
Cc1nnc2n1N=C(c1ccccc1)CS2	inactive
COCc1c(C(=O)OCc2c(C)noc2C)oc2ccccc12	inactive
COc1ccc(CN2CCN(Cc3ccc(OC)c(OC)c3OC)CC2)cc1	inactive
CC1=CC(=NNS(=O)(=O)c2ccc([N+](=O)[O-])cc2)CC(C)(C)C1	inactive
C/C(=N\NC(=O)c1nc(C)cc(C)n1)c1ccccc1	inactive
Cn1c(=O)c2c(nc(NCCc3ccccc3)n2Cc2ccccc2Br)n(C)c1=O	inactive
CN(C)S(=O)(=O)c1cccc(NC(=O)COC(=O)C2(c3ccccc3F)CCCC2)c1	13 µM (active)
COc1cc(C#Cc2ccc3cc(CCCO)oc(=O)c3c2)cc(OC)c1	1.03 µM (active)
CCCn1c(C)cc(/C=C(\C#N)C(=O)OCC(=O)N(C)c2c(N)n(Cc3ccccc3)c(=O)[nH]c2=O)c1C	inactive
COc1ccc(C)cc1NC(=O)CCC(=O)Nc1nnc(C(F)(F)F)s1	inactive
O=S(=O)(NCc1cccnc1)c1ccc(Br)s1	inactive
COc1ccccc1NC(=O)C1=C(C)Nc2nc(SCC(=O)c3ccc(C)cc3)nn2C1c1ccccc1C (centres undefined)	inactive
CCCc1cc(=O)[nH]c(SCc2cc(=O)oc3c(C)c(C)ccc23)n1	inactive
CCN(CC)S(=O)(=O)c1cccc(-c2n[nH]c(=S)n2/N=C/c2ccc(C(=O)OC)cc2)c1	inactive
Cc1ccc(NC(=O)Cn2nnc(C(=O)NCc3ccco3)c2N)c(C)c1	inactive
CC(=O)O[C@]1(C(C)=O)CC[C@H]2[C@@H]3CCC4=CC(=O)CC[C@]4(C)[C@@]3(F)[C@@H](O)C[C@@]21C	inactive
CCc1cc2c(=O)c(-c3nc4ccccc4n3C)c(CCCC(=O)O)oc2cc1OC(=O)C(C)(C)C	inactive
C[C@H]1CN([C@@H](C)CO)S(=O)(=O)c2ccc(-c3cccc(F)c3)cc2O[C@@H]1CN(C)C	inactive
O=C(Cn1nnc(-c2ccccc2)n1)N/N=C/c1ccc(-c2ccc(Cl)cc2)o1	inactive
Cc1cc2c(cc1C)C(c1cccc(OC(C)C)c1)CC(=O)N2 (centres undefined)	23.1 µM (active)
O=C(Oc1ccc(F)cc1)N1CCOCC1	inactive
COc1ccc(CCNS(=O)(=O)c2ccc(F)cc2)cc1OC	inactive
Cc1cc(C(=O)NCCCc2ccccc2)no1	inactive

SMILES	Potency
COc1cc(OC)c(NC(=O)c2ccc(Br)o2)cc1Cl	inactive
C/C(CC(=O)Nc1ccc(Cl)cc1)=N\NC(=O)C(=O)NCCO	inactive
COc1ccc(S(=O)(=O)N(C)C)cc1NC(=O)CSc1ncccn1	13 µM (active)
O=C(OCC(=O)N1CCCCCC1)c1ccc(Br)c(S(=O)(=O)N2CCOCC2)c1	inactive
O=C1NS(=O)(=O)c2ccccc21	inactive
Cc1ccc(Oc2nc3ccccc3n3c(C)nnc23)cc1	inactive
COc1cccc2sc(NNC(=O)c3nc4ccccc4s3)nc12	6.51 µM (active)
CN(C)NC(=O)C(NC(=O)c1ccc(N)cc1)C12CC3CC(CC(C3)C1)C2 (centres undefined)	inactive
COc1ccc(N2CCN(C(=O)c3cn(C)c4ccc(S(=O)(=O)N5CCOCC5)cc4c3=O)CC2)cc1	inactive
CCOCCCn1c(NN)nc2ccccc2c1=O	inactive
Cc1onc(-c2ccccc2)c1C(=O)N1CCN(S(=O)(=O)c2ccccc2C(F)(F)F)CC1	inactive
CC(=O)c1ccc(NC(=O)c2cc(-c3cccs3)on2)cc1	inactive
CSc1nnc2c(n1)OC(c1ccsc1)N(C(C)=O)c1ccccc1-2 (centres undefined)	inactive
C/C(=C\C(=O)c1ccccc1)Nc1cccc(O)c1	inactive
CCCCC1N2CC3([N+](=O)[O-])CN1CC([N+](=O)[O-])(C2)C3(C)C (centres undefined)	inactive
CSc1ccc(NC(=O)/C=C/C(=O)O)cc1	inactive
Cc1ccc(S(=O)(=O)N[C@H]2CCC[C@@H]2O)cc1	inactive
O=c1cnnc(Nc2ccccc2F)[nH]1	inactive
Cc1ccc(S(=O)(=O)N2CCN(C(=O)Cc3sc(C)nc3-c3ccc(F)cc3)CC2)c(C)c1	18.4 µM (active)
Cc1ccc(-n2cnc3ncnc(-c4ccccc4)c32)cc1	inactive
COc1cc(OC)cc(C(=O)NC(C(=O)N2CCC2)C(C)C)c1 (centres undefined)	inactive
O=C(COc1ccccc1)OCc1cc(=O)n2nc(-c3cccs3)sc2n1	inactive
Cc1ccccc1OCC(=O)Nc1ccc(N2CCN(C(=O)C(C)C)CC2)c(Cl)c1	6.51 µM (active)

SMILES	Potency
COc1cc(N/C=C2\CC(=O)NC(C)=C2C#N)cc(OC)c1OC	25.9 µM (active)
CC(C)c1ccc(N2CC(C(=O)Nc3nccs3)CC2=O)cc1 (centres undefined)	inactive
OC(c1nc2ccc(F)cc2[nH]1)C(O)c1nc2ccc(F)cc2[nH]1 (centres undefined)	inactive
CCOc1ccc(NC(=S)N2CCC(NC(=O)c3ccccc3)CC2)cc1	inactive
CCOC(=O)c1[nH]cnc1C(=O)Nc1ccccc1C	inactive
CC(=O)N1N=C(c2ccncc2)OC1(Cc1ccccc1)Cc1ccccc1	8.2 µM (active)
Cc1ccc(S(=O)(=O)N(C)c2ccc(OCC(=O)OCC(=O)N(CC#N)c3ccccc3)cc2)cc1	inactive
CC(NS(=O)(=O)c1ccc(OCC(=O)N2CCCC2)cc1)c1ccccc1 (centres undefined)	inactive
O=C(Nc1ccc2c(c1)CCC2)c1cccc(S(=O)(=O)Nc2ccccc2Cl)c1	inactive
CCOc1ccccc1NC(=O)CCn1cnnn1	inactive
O=C(Cc1ccc(Cl)cc1)c1ccccc1	inactive
CC1(C(=O)NS(=O)(=O)c2ccccc2)CCN1C(=O)Cc1ccc(-c2ccccc2)cc1 (centres undefined)	inactive
Cc1ccc(NC(=O)CCNC(=O)c2ccc([N+](=O)[O-])cc2)cc1S(=O)(=O)N1CCOCC1	inactive
CC1CCN(S(=O)(=O)c2ccc3c(c2)n(C)c(=O)n3C)CC1	inactive
CCc1cc2c(NC(Cc3ccccc3)C(=O)O)ncnc2s1 (centres undefined)	inactive
O=c1c2ccccc2nc2n1C(CSCc1cccc(C(F)(F)F)c1)CS2 (centres undefined)	3.66 µM (active)
CCN(CC)S(=O)(=O)c1ccc2[nH]cc(C(=O)NCCc3ccccc3)c(=O)c2c1	14.6 µM (active)
COc1ccc2[nH]cc(CCNc3nc(-c4cccc(NS(C)(=O)=O)c4)nc4ccccc34)c2c1	13 µM (active)
CC1CN(C2CCCCC2)c2nc3c(c(=O)n(C)c(=O)n3C)n2C1 (centres undefined)	inactive
O=C(CSc1nc2ccc(Nc3nc(N4CCOCC4)nc(N4CCOCC4)n3)cc2s1)NCc1ccco1	13 µM (active)
Cc1ccc(-c2nnc(Nc3cccc(Br)c3)c3ccccc23)cc1S(=O)(=O)NCC1CCCO1 (centres undefined)	11.6 µM (active)
CC(C)c1ccc(Nc2ncccc2C#N)cc1	inactive
O=C(COC(=O)c1cccc(Cl)c1)Nc1ccc2[nH]c(=O)[nH]c2c1	inactive

Reference: PubChem BioAssay AID686978 (National Center for Advancing Translational Sciences (NCATS), 2013)
